Compound activity as filed in PubChem BioAssay.
Most compounds without a hit are left out; they make up all but 2.1% or so of the library.
ERAP1 inh – human ERAP1 aminopeptidase inhibitors, primary screen, biochemical, single point, plate reader | Endoplasmic reticulum aminopeptidase 1 (Homo sapiens), Q9NZ08 | recombinant ERAP1, Leu-AMC fluorescence, 60 min | inhibition, % at 10.7 µM | hit rate 0.15% among 340,000;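 active = mean replicate inhibition of at least 30%, or all replicates individually reaching that 30% level; inactive = mean below 30% and not every replicate reaching it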
Target sequence (Q9NZ08 whole entry, looked up): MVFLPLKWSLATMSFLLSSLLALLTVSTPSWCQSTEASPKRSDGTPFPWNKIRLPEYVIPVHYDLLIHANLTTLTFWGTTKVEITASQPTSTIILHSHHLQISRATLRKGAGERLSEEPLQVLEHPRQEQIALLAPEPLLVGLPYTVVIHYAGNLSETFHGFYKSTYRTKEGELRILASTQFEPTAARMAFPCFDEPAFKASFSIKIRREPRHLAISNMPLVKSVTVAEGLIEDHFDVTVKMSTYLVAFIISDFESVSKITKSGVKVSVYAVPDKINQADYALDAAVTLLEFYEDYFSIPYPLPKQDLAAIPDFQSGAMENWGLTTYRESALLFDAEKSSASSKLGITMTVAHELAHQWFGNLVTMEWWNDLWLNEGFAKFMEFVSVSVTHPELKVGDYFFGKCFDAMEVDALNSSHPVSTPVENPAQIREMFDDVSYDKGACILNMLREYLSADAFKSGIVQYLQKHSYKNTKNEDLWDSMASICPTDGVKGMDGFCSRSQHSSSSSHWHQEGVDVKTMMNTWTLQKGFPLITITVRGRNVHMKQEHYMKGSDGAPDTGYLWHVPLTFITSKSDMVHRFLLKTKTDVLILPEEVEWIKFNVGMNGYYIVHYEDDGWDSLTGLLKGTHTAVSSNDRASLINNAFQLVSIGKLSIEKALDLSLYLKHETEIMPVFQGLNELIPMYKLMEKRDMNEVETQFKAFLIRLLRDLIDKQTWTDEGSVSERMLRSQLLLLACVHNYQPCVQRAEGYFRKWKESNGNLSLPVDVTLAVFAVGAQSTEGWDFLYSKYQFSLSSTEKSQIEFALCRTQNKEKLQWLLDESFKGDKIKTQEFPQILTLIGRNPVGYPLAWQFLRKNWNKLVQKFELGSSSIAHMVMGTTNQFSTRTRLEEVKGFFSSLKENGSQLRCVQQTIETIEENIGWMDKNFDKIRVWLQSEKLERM
ARNT-TACC3 inh – disruptors of ARNT/TACC3 protein interaction, primary screen, biochemical, AlphaScreen, single concentration; AlphaScreen His-ARNT PAS-B/GST-TACC3 binding, luminescence; TACC3 fragment carries E629A point mutation; inhibition, % at 9.99 µM; hit rate 0.66% among 390,000; AID 623870, 2012;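 active = mean inhibition of replicates at least 50% and at least half of replicates each reaching 50%; inconclusive = half or more replicates reach 50% but mean below 50%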
rRNA inh HTS – reduced GFP signal of wild-type E. coli, primary screen, bacterial rRNA inhibitor project, GFP/RFP fluorescence, OD600, single point. AID 720706, 2013. hit rate 1.6% among 350,000. E. coli WT GFP vs humanized-ribosome RFP mutants, 24 h; stronger effect = lower value; DMSO median 0, no signal -100. GFP signal change (wild-type ribosome), % (test concentration not listed);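 active = significant combined selectivity score with lowered wild-type GFP, culture density cut under 30%, mutant RFP and density less affected; inactive = any of these conditions unmet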
F508del corr – F508del CFTR correction, initial screen, CFBE line, single point; AID 720511, 2013; hit rate 0.36% among 350,000; CFBE cells, YFP halide quenching; stimulated with forskolin plus potentiator P3; % fluorescence drop versus neutral controls; activity (quench increase), % at 7.58 µM;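 active = mean added fluorescence quench of at least 8% versus neutral control, with both replicates also reaching 8%; inconclusive = only one of the mean or replicate conditions met; inactive = mean below 8% and not both replicates reaching 8%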;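 also: cells transiently co-express mutant CFTR-F508del with the halide-sensitive YFP; corrector assay measuring rescue of mutant channel to the surface after 24 h compound exposure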
PvdQ acylase – P. aeruginosa PvdQ acylase inhibitors, primary screen, biochemical, fluorescence, plate reader and imaging, single point; PvdQ acylase [Pseudomonas aeruginosa LESB58]; purified PvdQ acylase; inhibition, % at 10 µM; hit rate 0.063% among 340,000; AID 488965, 2010; in the data active = inhibition above about 30%, passing the limit was not always enough; inconclusive = no clear call, values can overlap the other calls
AID977621 – growth inhibition of wild-type GFP E. coli, dose response, H69 mutant RFP, cherry-pick; shares compounds with rRNA inh HTS; E. coli wild-type GFP strain growth, fluorescence, 24 h; activity change, negative = inhibition at 50 µM; 1,900 tested, under 10 active; AID 977621, 2014;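 active = Wild-type ribosome reporter drop at least double the humanized mutant ribosome reporter drop, growth loss under a set limit; inconclusive = no clear call, values can overlap the other calls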;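 also: wild-type GFP and H69 mutant RFP strains grown together 50/50 in each well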
AID977628 – E. coli growth inhibition, wild-type GFP versus h24 humanized RFP strain, dose response, h24 mutant RFP vs wild-type GFP, cherry-pick | shares compounds with rRNA inh HTS | E. coli WT GFP strain growth, fluorescence, 24 h | activity change, negative = inhibition at 50 µM | 1,900 tested, under 10 active | AID 977628, 2014;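 active = compound lowering the normal-ribosome reporter at least twice as much as the humanized-ribosome reporter, growth loss under a set limit; inconclusive = no clear call, values can overlap the other calls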;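 also: wild-type GFP and h24 humanized RFP strains co-cultured 1 to 1 per well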
Numbers stand for hits; - = inactive; ? = inconclusive; . = not tested or not shown.

SMILES	ERAP1 inh	ARNT-TACC3 inh	rRNA inh HTS	F508del corr	PvdQ acylase	AID977621	AID977628
COc1ccccc1C#Cc1ccc([C@H]2[C@@H](CO)N(C(=O)C3CCCCC3)[C@H]2C#N)cc1	-	-	-	-	.	.	.
O=C(O)CCCCCCCCc1cn(CC2CCCCC2)nn1	-	-	-21	-	-	?	.
CC(C)NC(=O)Nc1ccc2c(c1)C(=O)N([C@H](C)CO)C[C@@H](C)[C@H](CN(C)CC1CCCCC1)OCCCC[C@@H](C)O2	-	-	-	-	.	.	.
C[C@@H]1CN([C@H](C)CO)C(=O)c2cc(C3=CCCC3)cnc2O[C@H]1CN(C)C(=O)C1CCC1	-	-	-	-	.	.	.
Fc1ccccc1C1CCN(Cc2nc(CC3CC3)no2)C1 (stereo not given)	-	-	-18	-	-	-	-
Cc1cccc(C(=O)NCC(=O)NCCSc2ccc(Br)cc2)c1	-	.	-22.3	-	-	-	.
O=C(C[C@@H]1C[C@H]2c3cc(NC(=O)Nc4ccc(C(F)(F)F)cc4)ccc3O[C@H]2[C@H](CO)O1)NCc1cccnc1	-	-	-	-	.	.	.
Cc1ccc(S(=O)c2snnc2C)cc1 (stereo not given)	-	-	-	-	-	.	.
CC(=O)c1cccc(NC(=O)C2CCCN(S(C)(=O)=O)C2)c1 (stereo not given)	-	-	-27	-	-	-	-
O=C(N[C@@H]1CC[C@@H](CCn2cc(C3CCCC3)nn2)O[C@H]1CO)c1cccnc1	-	.	-	-	.	.	.
COC(=O)CN1C(=S)N(c2ccc(F)cc2)C(=O)C1CC(=O)Nc1ccc(F)cc1 (stereo not given)	.	-	-24	-	-	-	-
CCOc1ccc2oc(-c3ccccc3)c(C(=O)N(C)C)c2c1	-	-	-25.5	-	-	-	-
C[C@H]1CCCCO[C@H](CN(C)C(=O)CCCN(C)C)[C@@H](C)CN([C@@H](C)CO)C(=O)c2cc(NC(=O)Nc3cccc4ccccc34)ccc2O1	-	-	-	-	.	?	-
NS(=O)(=O)c1ccc(CCNC(=O)CCCCCNc2nc(=S)[nH]c3ccccc23)cc1	-	.	-22.4	-	.	-	-
O=C(COC(=O)c1ccc(O)cc1)Nc1ccccc1	-	-	-21.3	-	-	-	-
CS(=O)(=O)c1ccc(C(=O)Nc2nc(-c3ccco3)c(-c3ccco3)s2)cc1	-	-	-19	-	-	-	?
COCc1cn(CC[C@H]2CC[C@H](NC(=O)Nc3ccccc3)[C@H](CO)O2)nn1	-	-	-	-	.	.	.
Cc1ccc2nc(-c3ccc(Cl)cc3)c(Cc3ccccc3C(F)(F)F)n2c1	.	.	-16	-	.	-	-
Cn1c(-c2ccccc2)cnc1SCC(N)=O	.	-	.	.	-	.	.
CC(=O)N1CCN(c2ccc(NCc3ccc(F)cc3)cc2)CC1	-	-	-	-	-	.	.
CC=Cc1ccc2n(c1=O)C[C@@H]1[C@@H](CO)[C@H](C(=O)N[C@H](C)c3ccccc3)[C@H]2N1CC (mixture of isomers)	-	-	-	.	.	.	.
O=C(Cn1c(C(=O)NCc2ccco2)cc2sccc21)c1ccccc1	-	-	-23	-	-	-	?
Cc1cc(SCC(=O)OCC(=O)NCC2CCCO2)c(C)cc1Br (stereo not given)	-	-	-25	-	-	-	.
C[C@@H]1CN([C@@H](C)CO)C(=O)c2cccc(NS(=O)(=O)c3ccc(Cl)cc3)c2O[C@H]1CN(C)S(=O)(=O)c1ccc(Cl)cc1	-	-	-	-	.	.	.
COc1ccc2c3c(n(C)c2c1)[C@H](CO)NCC31CN(C(=O)c2cccc(F)c2)C1	.	.	-	-	.	.	.
SMILES	ERAP1 inh	ARNT-TACC3 inh	rRNA inh HTS	F508del corr	PvdQ acylase	AID977621	AID977628
CCNC(=O)C[C@@H]1CC[C@@H]2[C@H](COc3ccc(NC(=O)c4cscn4)cc3C(=O)N2C)O1	-	-	-	-	.	.	.
CN(Cc1ccc([N+](=O)[O-])cc1)c1ccccc1	-	-	-26	-	-	-	-
C[C@]12CC[C@@H]3c4ccc(O)cc4CC[C@H]3[C@@H]1CCC2=O	-	-	-	-	-	.	.
COc1ccc(-c2nc3ccc(Cl)cn3c2Cc2cccc(F)c2)cc1OC	-	.	-21	-	.	?	.
Cn1c(SCC(=O)N/N=C/c2ccncc2)nc2ccccc21	-	-	-	-	-	.	.
O=[N+]([O-])c1ccc(-c2ccn[nH]2)o1	-	-	-	.	-	.	.
CCOc1cc(/C=C/C(=O)NCCc2ccc(S(N)(=O)=O)cc2)ccc1OCC(C)C	-	-	-	-	-	.	.
O=C(Cc1c(F)cccc1Cl)N(Cc1ccccc1)c1ccccn1	-	-	-21	-	-	-	-
CCc1nc2ccccc2c(C(=O)OCC(=O)NC(=O)c2cccn2C)c1C	.	-	-24	-	-	?	-
O=C(CN(c1ccc(F)cc1)S(=O)(=O)c1ccccc1)Nc1ccccc1C(=O)O	-	-	-27	-	-	-	.
C=CC(=O)Nc1sc2c(c1C(N)=O)CCCC2	-	-	-	-	-	.	.
NC(=O)NC(=O)COC(=O)CCCSc1nc2ccccc2s1	-	-	-	-	-	.	.
COc1ccc([C@H]2C[C@H](O)C[C@@H](CCn3cc(-c4ccccc4)nn3)O2)cc1	.	.	-22	-	.	.	-
CC(C)CC#Cc1ccc2c(c1)O[C@H](CN(C)C(=O)C1CCCCC1)[C@H](C)CN([C@@H](C)CO)S2(=O)=O	-	-	-	-	.	.	.
C[C@H]1CN([C@@H](C)CO)C(=O)Cc2cc(NC(=O)Nc3ccc4c(c3)OCO4)ccc2O[C@H]1CN(C)C(=O)Nc1cccc2ccccc12	-	.	-	-	.	.	.
COc1cc(SC)ccc1C(=O)N(Cc1ccccc1)c1ccccn1	-	.	-19	-	.	-	-
COC(=O)c1ccsc1NC(=O)c1cccc(OC)c1	-	-	-26.9	-	-	-	-
CCOc1ccc2oc(C(=O)NC3CCN(Cc4ccccc4)CC3)c(C)c2c1	-	-	-23	-	-	-	.
O=C(Nc1ccccc1)c1ccccc1NC(=O)C1CCCCC1	.	-	.	.	-	.	.
